The source of these data is PubChem BioAssay.

The source made the active and inactive calls.

In one test the target is Albumin (Bos taurus) (UniProt P02769). In words: bovine serum albumin binders on microarray, profiling panel, artefact control for SMM control protein annotation, biochemical, small-molecule microarray, Alexa647 label, 635/667 nm fluorescence (AID 1118).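 Note: score merges 667 nm emission intensity and signal-to-noise per printed compound spot.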 The settings on record: BSA-A647 binding, fluorescence 635 nm, higher = more signal.
Albumin (Bos taurus), sequence (P02769 whole entry, looked up): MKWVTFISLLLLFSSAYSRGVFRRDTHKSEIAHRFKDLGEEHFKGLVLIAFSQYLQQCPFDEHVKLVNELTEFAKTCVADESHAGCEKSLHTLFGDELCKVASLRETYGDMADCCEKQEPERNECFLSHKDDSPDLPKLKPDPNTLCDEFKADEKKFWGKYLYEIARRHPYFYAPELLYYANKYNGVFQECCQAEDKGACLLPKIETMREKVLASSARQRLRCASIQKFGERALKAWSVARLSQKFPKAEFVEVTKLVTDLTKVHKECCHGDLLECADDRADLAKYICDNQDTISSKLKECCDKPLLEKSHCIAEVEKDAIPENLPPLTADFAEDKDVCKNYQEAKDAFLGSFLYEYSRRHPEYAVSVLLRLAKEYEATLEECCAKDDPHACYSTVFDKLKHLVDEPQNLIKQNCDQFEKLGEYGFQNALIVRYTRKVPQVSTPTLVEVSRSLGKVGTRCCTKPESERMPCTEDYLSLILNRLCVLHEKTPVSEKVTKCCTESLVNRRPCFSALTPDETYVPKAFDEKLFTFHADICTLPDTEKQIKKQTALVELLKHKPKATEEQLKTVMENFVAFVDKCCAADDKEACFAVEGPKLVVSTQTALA
Test [1] can be described thus: small-molecule microarray binders of probe aXIP, primary screen, biochemical, NeuroSMM set, 635/667 nm fluorescence (AID 1119).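 Note: probe is the protein aXip251-270 applied at 1 µg/mL to compound-printed slides; binding of probe to printed compounds measured as 667 nm fluorescence plus signal to noise.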 The following applies: higher = more signal, called active from +8 up or from −8 down.
Test [2] in a line: small-molecule binders of probe aNOTCH3, primary screen, biochemical, small-molecule microarray, 635/667 nm fluorescence (AID 1120).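 Note: probe is a biotin-tagged antibody raised against NOTCH3 rather than NOTCH3 protein; score merges spot fluorescence near 667 nm with spot signal to noise.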 The following applies: higher = more signal.
Test [3] in a line: small-molecule binders of probe aNOTCH2, primary screen, biochemical, small-molecule microarray, 635/667 nm fluorescence (AID 1121).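 Note: score merges feature fluorescence read at 667 nm with its signal to noise.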 The following applies: higher = more signal.
The target in test [4] is Carbonic anhydrase 2 (Homo sapiens) (UniProt P00918). Put plainly: CAII small-molecule binders, profiling panel, biochemical, small-molecule microarray, Alexa647-labelled CAII (AID 1122). The following applies: CAII-A647 binding fluorescence, higher = more signal.
Test [5] can be described thus: COS7 lysate on small-molecule microarray, probe aHis, 635 nm (AID 1123).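 Note: z-score combines 667nm fluorescence intensity with signal-to-noise per printed compound spot.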 The following applies: COS7 cell lysate, fluorescence, higher = more signal.
Test [6] is described as follows: compound binding in COS7 lysate, probe aLAP1, primary screen, cell lysate, small-molecule microarray (AID 1124).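 Note: lysate comes from COS7 cells expressing LAP1 and is applied at 0.3 µg/mL; score merges spot fluorescence near 667 nm with signal-to-noise over triplicate slides.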 The settings on record: probe aLAP1, fluorescence, higher = more signal.
The subject of the next test is Sam68 (KHDRBS1). In words: Sam68 small-molecule binders, primary screen, biochemical, small-molecule microarray, 635 nm fluorescence (AID 1125).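 Note: score merges 667 nm channel intensity with signal to noise over triplicate slides.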 The following applies: small-molecule microarray binding, higher = more signal.
For test [7], the system named is Chordin-like protein 2 (CHRDL2). In words: CHRDL2 small-molecule binders, primary screen, biochemical, small-molecule microarray, 635 nm fluorescence (AID 1126).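 Note: printed compound slides probed with Chrdl2 protein at 4 µg/mL for 1 h at 4 C; score merges 667 nm emission intensity with signal to noise over three replicate slides.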 The settings on record: small-molecule microarray binding, fluorescence 635 nm; higher = more signal.
Test [8] addresses Concanavalin-A (Canavalia ensiformis) (UniProt P02866). In words: ConA small-molecule binders, primary screen, artefact control for SMM control protein annotation, biochemical, small-molecule microarray, Alexa647 label, 635 nm (AID 1127).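 Note: z combines 667 nm emission intensity with signal-to-noise across three replicate slides.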 The settings on record: ConA-A647 binding fluorescence, higher = more signal.
Test [9] is described as follows: anti-His antibody binders, primary screen, artefact control for SMM control protein annotation, biochemical, small-molecule microarray, 635 nm fluorescence (AID 1128).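 Note: score merges feature fluorescence with signal-to-noise for each printed compound spot.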 The settings on record: anti-His Alexa647 antibody binding, higher = more signal.
Test [10] deals with Human papillomavirus type 1a E7 protein (residues 1-88). In words: HPV1a E7 small-molecule binders, primary screen, biochemical, small-molecule microarray, residues 1-88, 635 nm (AID 1129). The following applies: small-molecule microarray binding, fluorescence 635 nm; higher = more signal.
Test [11] has as its target Focal adhesion kinase 1 (Homo sapiens) (UniProt Q05397). Put plainly: small-molecule microarray binders of FAK, primary screen, biochemical, 635/667 nm fluorescence, BSA, DTT (AID 1130).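 Note: composite of spot emission at 667 nm and signal to noise over triplicate slides.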 The following applies: PTK2 binding, 635 nm fluorescence, higher = more signal.
The subject of test [12] is Fibrinogen (Alexa647-labelled). Put plainly: fibrinogen binders on compound microarrays, profiling panel, artefact control for SMM control-protein annotation, biochemical, small-molecule microarray, 635/667 nm fluorescence (AID 1131).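 Note: z-score merges 667 nm fluorescence with per-spot signal-to-noise over triplicate slides.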 The settings on record: fibrinogen-A647 binding fluorescence, higher = more signal.
For test [13], the target named is Follistatin (Homo sapiens) (UniProt P19883). In words: follistatin binders on small-molecule microarrays, primary screen, biochemical, small-molecule microarray, 635/667 nm fluorescence (AID 1132). The following applies: FST binding, 635 nm fluorescence, higher = more signal.
Follistatin (Homo sapiens), sequence (P19883 whole entry, looked up): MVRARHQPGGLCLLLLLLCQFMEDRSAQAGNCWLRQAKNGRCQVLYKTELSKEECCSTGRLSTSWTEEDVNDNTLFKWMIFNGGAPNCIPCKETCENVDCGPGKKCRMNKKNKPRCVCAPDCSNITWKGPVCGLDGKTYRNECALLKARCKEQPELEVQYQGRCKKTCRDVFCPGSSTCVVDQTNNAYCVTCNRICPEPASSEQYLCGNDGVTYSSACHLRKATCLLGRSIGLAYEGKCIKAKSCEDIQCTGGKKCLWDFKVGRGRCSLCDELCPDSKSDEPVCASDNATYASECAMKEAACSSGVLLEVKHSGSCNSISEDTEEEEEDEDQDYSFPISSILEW
In test [14] the target is Fibroblast growth factor 2 (Homo sapiens) (UniProt P09038). In words: FGF2 binders on small-molecule microarrays, primary screen, biochemical, small-molecule microarray, 635/667 nm fluorescence (AID 1133). The settings on record: small-molecule microarray binding, FGF2, fluorescence 635/667; higher = more signal.
Fibroblast growth factor 2 (Homo sapiens), sequence (P09038 whole entry, looked up): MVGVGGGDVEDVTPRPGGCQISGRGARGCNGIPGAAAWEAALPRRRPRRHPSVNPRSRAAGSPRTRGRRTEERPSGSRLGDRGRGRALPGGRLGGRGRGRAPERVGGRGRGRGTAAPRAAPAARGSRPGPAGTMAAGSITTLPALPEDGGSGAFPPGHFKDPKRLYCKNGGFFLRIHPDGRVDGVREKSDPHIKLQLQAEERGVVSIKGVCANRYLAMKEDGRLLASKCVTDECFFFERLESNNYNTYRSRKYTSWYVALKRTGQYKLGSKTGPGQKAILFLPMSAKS
Test [15] is described as follows: mitochondrial membrane potential change in A549 cells, profiling panel, cell-based, JC-1 fluorescence, basal, 24 h, 100 nL (AID 1138).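 Note: A549 lung adenocarcinoma cells under basal conditions with no added stimulus; test concentration not given here.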 The following applies: higher = more signal.
The subject of the next test is Lefty1. In words: Lefty1 binders on small-molecule microarrays, primary screen, biochemical, small-molecule microarray, 635/667 nm fluorescence (AID 1139). The following applies: small-molecule microarray binding, fluorescence 635/667; higher = more signal.
In test [16] the test system is wheat germ agglutinin (Triticum aestivum), Alexa647-labelled. Put plainly: wheat germ agglutinin binders on compound microarrays, profiling panel, artefact control for SMM control-protein annotation, biochemical, small-molecule microarray, 635/667 nm fluorescence (AID 1140).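 Note: score merges 667 nm feature emission with signal to noise over triplicate slides.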 The following applies: WGA-A647 binding, 635 nm fluorescence, higher = more signal.
In test [17] the target is Luciferin 4-monooxygenase (Photinus pyralis) (UniProt P08659). In words: firefly luciferase enzyme inhibitors, primary screen, biochemical, luminescence, purified enzyme, 2006 set (AID 1141).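 Note: cell-free assay with purified firefly luciferase at 100 ng per well in PBS; test concentration not given here.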 The settings on record: SteadyGlo luminescence, 30 min, higher = more signal, called active from +8 up or from −8 down.
Luciferin 4-monooxygenase (Photinus pyralis), sequence (P08659 whole entry, looked up): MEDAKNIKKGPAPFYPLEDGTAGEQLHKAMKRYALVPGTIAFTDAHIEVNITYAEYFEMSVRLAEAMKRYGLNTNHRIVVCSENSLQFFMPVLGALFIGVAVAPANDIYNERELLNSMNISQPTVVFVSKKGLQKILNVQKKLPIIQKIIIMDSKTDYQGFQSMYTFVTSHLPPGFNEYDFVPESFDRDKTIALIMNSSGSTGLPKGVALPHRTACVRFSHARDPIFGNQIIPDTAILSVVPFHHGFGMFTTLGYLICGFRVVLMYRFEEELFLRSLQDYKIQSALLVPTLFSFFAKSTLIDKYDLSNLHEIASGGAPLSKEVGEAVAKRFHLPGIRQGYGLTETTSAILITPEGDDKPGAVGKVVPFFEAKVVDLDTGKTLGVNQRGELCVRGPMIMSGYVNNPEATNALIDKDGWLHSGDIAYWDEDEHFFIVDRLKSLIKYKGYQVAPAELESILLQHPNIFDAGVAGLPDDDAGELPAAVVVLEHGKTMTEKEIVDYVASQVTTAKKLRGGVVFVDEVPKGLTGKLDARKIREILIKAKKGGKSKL

Focal adhesion kinase 1 (Homo sapiens), sequence (Q05397 whole entry, looked up): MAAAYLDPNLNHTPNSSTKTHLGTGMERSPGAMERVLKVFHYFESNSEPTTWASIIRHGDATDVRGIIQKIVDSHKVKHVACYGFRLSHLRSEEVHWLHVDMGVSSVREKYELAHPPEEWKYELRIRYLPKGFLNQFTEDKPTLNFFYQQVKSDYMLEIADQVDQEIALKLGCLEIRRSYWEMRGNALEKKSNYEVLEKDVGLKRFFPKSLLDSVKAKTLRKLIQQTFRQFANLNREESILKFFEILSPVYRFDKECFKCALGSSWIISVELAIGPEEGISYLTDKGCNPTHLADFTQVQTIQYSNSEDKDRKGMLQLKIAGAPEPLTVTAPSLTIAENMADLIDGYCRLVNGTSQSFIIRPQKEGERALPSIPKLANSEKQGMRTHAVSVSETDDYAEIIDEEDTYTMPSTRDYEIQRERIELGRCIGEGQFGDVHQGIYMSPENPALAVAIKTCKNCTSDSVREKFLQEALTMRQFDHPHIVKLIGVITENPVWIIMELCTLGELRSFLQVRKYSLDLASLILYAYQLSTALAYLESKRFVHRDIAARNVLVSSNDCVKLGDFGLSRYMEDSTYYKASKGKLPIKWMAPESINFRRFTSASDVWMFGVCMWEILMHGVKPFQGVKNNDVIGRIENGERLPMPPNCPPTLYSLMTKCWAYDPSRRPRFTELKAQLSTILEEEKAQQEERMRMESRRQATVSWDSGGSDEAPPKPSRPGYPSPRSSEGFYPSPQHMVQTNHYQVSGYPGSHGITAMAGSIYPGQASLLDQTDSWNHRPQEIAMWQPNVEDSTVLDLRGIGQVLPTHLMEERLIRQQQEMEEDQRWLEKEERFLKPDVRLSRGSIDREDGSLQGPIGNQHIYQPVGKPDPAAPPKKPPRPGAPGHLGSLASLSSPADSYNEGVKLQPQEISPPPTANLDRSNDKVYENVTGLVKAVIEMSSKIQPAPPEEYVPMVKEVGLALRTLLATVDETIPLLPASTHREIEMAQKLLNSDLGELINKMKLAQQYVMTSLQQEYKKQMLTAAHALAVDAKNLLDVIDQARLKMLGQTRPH
Concanavalin-A (Canavalia ensiformis), sequence (P02866 whole entry, looked up): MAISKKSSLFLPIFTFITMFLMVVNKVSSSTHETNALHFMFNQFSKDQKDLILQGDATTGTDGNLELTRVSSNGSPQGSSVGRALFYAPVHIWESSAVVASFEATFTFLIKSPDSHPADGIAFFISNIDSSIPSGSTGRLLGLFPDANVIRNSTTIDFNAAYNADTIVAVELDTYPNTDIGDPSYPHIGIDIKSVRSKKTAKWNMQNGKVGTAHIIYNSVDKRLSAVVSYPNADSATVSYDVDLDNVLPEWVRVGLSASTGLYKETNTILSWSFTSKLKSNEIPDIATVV

As to `CCCCCN1CC=CC23O[C@@H]4/C=C\CCC(C)OC(=O)C4[C@H]2C(=O)N(C(C)CO)[C@@H]3C1=O` (stereo not given in full), the composite z-score with Albumin (Bos taurus) is -0.671; in test [2], -0.127; in [3] it was -0.14; in [4], 0.536; in test [5] it was -0.0346; in [6], 0.169. For the same compound, the composite z-score in the test with Sam68 (KHDRBS1) was 0.579; in test [7], -0.388; in test [8], -0.211; in [9], -0.361; in test [10], -0.575; in test [11], -0.521. The composite z-score is -0.925 in test [12]; 0.274 in test [13]; -0.556 in test [14]; 0.696 with Lefty1; -0.721 in test [16]. Moreover, the composite Z-score in [1] was -0.275 (inactive). Moreover, the figures for the z-score in test [15] and in test [17] were 0.157 and -0.078 (inactive), respectively.

In the case of `CC(C)NC(=O)[C@@H]1c2ccccc2C(=O)N(C2Cc3ccccc3C2)[C@H]1c1ccc(CO)cc1`, the composite z-score with Albumin (Bos taurus) was 0.416; in test [2], -0.145; in test [3] it was -0.117; in test [4] it was 0.492; in [5] it was 1.62; in test [6] it was 0.781. The composite z-score is 0.983 with Sam68 (KHDRBS1); -0.321 in [7]; 0.771 in test [8]; 1.51 in test [9]; 1.04 in [10]; 0.0815 in test [11]. In addition, the composite z-score in test [12] was 0.445; in test [13], 0.351; in test [14], 0.162; with Lefty1, -0.0727; in [16] it was 0.664. For the same compound, the composite Z-score in test [1] was 0.392 (inactive). Also, the z-score in test [15] is 2.54; in [17], 0.668 (inactive).

For the compound `CO[C@H]1O[C@H](CO)[C@@H](OC(=O)Nc2ccc(Oc3ccccc3)cc2)[C@H](OC(=O)Nc2ccc3c(c2)OCO3)[C@H]1OC(=O)Nc1ccc2c(c1)OCO2`, the composite z-score was 0.703 in the test with Albumin (Bos taurus); 0.264 in [2]; 0.0976 in [3]; 0.471 in test [4]; 2.19 in test [5]; 0.763 in test [6]. The composite z-score came out at 1.3 in the test with Sam68 (KHDRBS1); 0.317 in [7]; 1.12 in test [8]; 1.83 in test [9]; 1.2 in [10]; 1.29 in [11]. The composite z-score is 0.933 in [12]; 1.34 in test [13]; 0.957 in test [14]; 1.05 in the test on Lefty1; 1.18 in test [16]. Further, the composite Z-score in test [1] is 0.705 (inactive). For the same compound, the figures for the z-score in test [15] and in [17] were -0.249 and -6.84 (inactive), respectively.

`Cc1ccc(S[C@]2(C(=O)O)CC(=O)N(C(C)C)[C@@H]2c2ccc(CO)cc2I)cc1`: the composite z-score with Albumin (Bos taurus) is 0.162; in test [2], 0.208; in test [3] it was 0.164; in test [4], 0.566; in test [5] it was 1.99; in test [6], 0.73. Further, the composite z-score was 0.784 in the test with Sam68 (KHDRBS1); -0.17 in [7]; 1.03 in [8]; 3.36 in test [9]; 0.476 in test [10]; 0.929 in test [11]. Moreover, the composite z-score in test [12] is 0.432; in test [13] it was 1.12; in test [14], 0.253; with Lefty1 it was -0.176; in [16], 0.939. Moreover, the composite Z-score in [1] is 0.556 (inactive). Also, the figures for the z-score in [15] and in test [17] were 1.33 and -2.26 (inactive), respectively.

Take `COCCOC(=O)N1C(=O)[C@@]2(c3cc(C#Cc4ccc(OC)cc4)ccc31)[C@H](c1ccc(O)cc1)N1[C@H](c3ccccc3)[C@H](c3ccccc3)OC(=O)[C@H]1[C@@H]2C(=O)N1CCc2cc(OC)c(OC)cc2C1`: the composite z-score with Albumin (Bos taurus) is 0.595; in test [2] it was 0.327; in [3], -0.0877; in [4] it was 0.117; in test [5] it was 0.75; in [6] it was 0.16. For the same compound, the composite z-score in the test with Sam68 (KHDRBS1) worked out at 1.28; in test [7] it was 0.252; in [8] it was 1.12; in test [9] it was 0.744; in [10], 0.7; in test [11], 1.02. For the same compound, the composite z-score in test [12] was determined as 0.935; in test [13], 1.02; in [14], 0.413; with Lefty1, 0.785; in [16], 0.555. Besides, the composite Z-score in test [1] was 0.536 (inactive). For the same compound, the results for the z-score in [15] and in [17] were -0.734 and 0.644 (inactive), respectively.
